Results reported in PubChem BioAssay AID1159580 (chemical genetic matrix, 2015).
The campaign covered roughly 5,500 compounds. About 2,000 (36%) were called active. Not shown: some 18% with an inconclusive outcome. The list shows a part of the results. Unmarked numbers belong to inactive results. Cut-off read from the data, not from the text of the source: active = normalized growth mostly below about 0.91 (no sharp cut-off); inconclusive = no clear call, values can overlap the other calls; inactive = mostly above about 0.92.

Assay: chemical genetic growth profiling, strain panel (AID 1159580);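 note: tested at 20 µM; growth read once vehicle control cultures reached saturation at 30 °C; 1 = growth at the plate median or of vehicle wells; lower values mean less growth of the strain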
Conditions: growth OD
[1] = S. cerevisiae deletion strains, locus YAL013W, strain DEP1, hits give low values
[2] = S. cerevisiae deletion strains, locus YBR229C, strain ROT2, hits give low values
[3] = S. cerevisiae deletion strains, locus YDL101C, strain DUN1, hits give low values
[4] = S. cerevisiae deletion strains, locus YDR150W, strain NUM1, hits give low values
[5] = S. cerevisiae deletion strains, locus YEL061C, strain CIN8, hits give low values
[6] = S. cerevisiae deletion strains, locus YGR078C, strain PAC10, hits give low values
[7] = S. cerevisiae deletion strains, locus YHR030C, strain SLT2, hits give low values
[8] = S. cerevisiae deletion strains, locus YHR087W, strain rtc3, hits give low values
[9] = S. cerevisiae deletion strains, locus YJL187C, strain SWE1, hits give low values
[10] = S. cerevisiae deletion strains, locus YJR043C, strain POL32, hits give low values
[11] = S. cerevisiae deletion strains, locus YJR075W, strain HOC1, hits give low values
[12] = S. cerevisiae deletion strains, locus YKL190W, strain CNB1, hits give low values
[13] = S. cerevisiae deletion strains, locus YLR039C, strain RIC1, hits give low values
[14] = S. cerevisiae deletion strains, locus YLR058C, strain SHM2 (second series), hits give low values
[15] = S. cerevisiae deletion strains, locus YLR085C, strain ARP6, hits give low values
[16] = S. cerevisiae deletion strains, locus YLR262C, strain YPT6, hits give low values
[17] = S. cerevisiae deletion strains, locus YML094W, strain GIM5, hits give low values
[18] = S. cerevisiae deletion strains, locus YMR219W, strain ESC1, hits give low values
[19] = S. cerevisiae deletion strains, locus YMR263W, strain SAP30, hits give low values
[20] = S. cerevisiae deletion strains, locus YMR307W, strain GAS1, hits give low values
[21] = S. cerevisiae deletion strains, locus YNL153C, strain GIM3, hits give low values
[22] = S. cerevisiae deletion strains, locus YNL298W, strain CLA4 (second series), hits give low values
[23] = S. cerevisiae deletion strains, locus YNL322C, strain KRE1, hits give low values
[24] = S. cerevisiae deletion strains, locus YNR030W, strain Alg12, hits give low values
[25] = S. cerevisiae deletion strains, locus YPL055C, strain LGE1, hits give low values
[26] = S. cerevisiae deletion strains, locus YPL241C, strain CIN2, hits give low values
[27] = S. cerevisiae deletion strains, locus YPR135W, strain CTF4, hits give low values

CCSc1sc(C(=O)OC)c(-c2ccc(Cl)cc2)c1C#N
normalized growth [1]: 1.01
normalized growth [2]: 0.985
normalized growth [3]: 1.02
normalized growth (S. cerevisiae deletion strains, locus YDL134C, strain PPH21, hits give low values): 0.964
normalized growth [4]: 1.06
normalized growth [5]: 0.917
normalized growth [6]: 0.995
normalized growth (S. cerevisiae deletion strains, locus YGR229C, strain SMI1, hits give low values): 0.989
normalized growth [7]: 0.989
normalized growth [8]: 1
normalized growth [9]: 0.983
normalized growth [10]: 1.05
normalized growth [11]: 0.968
normalized growth [12]: 0.99
normalized growth [13]: 1.01
normalized growth [14]: 0.986
normalized growth [15]: 0.817
normalized growth [16]: 0.999
normalized growth [17]: 0.946
normalized growth [18]: 0.992
normalized growth [19]: 1.07
normalized growth [20]: 0.972
normalized growth [21]: 0.994
normalized growth [22]: 0.94
normalized growth [23]: 0.99
normalized growth [24]: 0.954
normalized growth [25]: 1.08
normalized growth [26]: 0.96
normalized growth [27]: 1.01

COC(=O)c1ccc(-c2ccc(Cl)cc2)s1
normalized growth [1]: 0.898 (active)
normalized growth [2]: 0.901 (active)
normalized growth (S. cerevisiae deletion strains, locus YCL061C, strain MRC1, hits give low values): 0.858 (active)
normalized growth [3]: 0.906
normalized growth [4]: 0.893
normalized growth [5]: 0.87 (active)
normalized growth [6]: 0.914 (active)
normalized growth [7]: 0.587 (active)
normalized growth [8]: 0.909 (active)
normalized growth [9]: 0.961
normalized growth [10]: 0.927
normalized growth [11]: 0.88 (active)
normalized growth [12]: 0.913 (active)
normalized growth [13]: 0.497 (active)
normalized growth [14]: 0.907 (active)
normalized growth [15]: 0.577 (active)
normalized growth [16]: 0.435 (active)
normalized growth [17]: 0.871
normalized growth [18]: 0.908 (active)
normalized growth [19]: 0.893
normalized growth [20]: 0.629 (active)
normalized growth [21]: 0.872 (active)
normalized growth [22]: 0.79 (active)
normalized growth [23]: 0.92 (active)
normalized growth [24]: 0.869 (active)
normalized growth (S. cerevisiae deletion strains, locus YOL006C, strain TOP1, hits give low values): 0.637 (active)
normalized growth [25]: 1.08
normalized growth [26]: 0.83 (active)
normalized growth [27]: 0.597 (active)
normalized growth (S. cerevisiae strains, strain wild type, hits give low values): 0.928
